Measurements as given in PubChem BioAssay (Tox21).
Values without a mark were called inactive. Calls follow the shape of the dose curve; as a rule, active = well fitted activation curve with a large enough effect in the repeat runs; inconclusive = weak or mixed curves; inactive = flat fitted curve, though single readings scatter.

Assay: Caspase-3/7 induction in CHO-K1 cells by small molecules, qHTS assay (AID 1346980); also: nearly all actives have a fitted effect of over 15% in size
Conditions: CHO-K1 caspase-3/7 induction, Caspase-Glo luminescence, 17 h; series mostly up to 92.4 µM; caspase-3/7 activation: at the top concentration
From the text: National Center for Advancing Translational Sciences [NCATS]
NIH Chemical Genomics Center [NCGC]
U.S. Environmental Protection Agency [EPA]
National Institutes of Environmental Health Sciences [NIEHS]
National Toxicology Program [NTP]
Apoptosis is a process of programmed cell death and plays a central role in the development of multicellular organisms. It is a highly regulated process and induces cell death by activating caspases, which are the members of cysteine aspartic acid-specific protease (caspase) family. Caspases involved in apoptosis are classified by their mechanism of action as initiator caspases (caspase-2, -8, -9 and -10) and executioner caspases (caspase-3, -6, and -7). Inhibition of apoptosis results in number of cancers, autoimmune diseases, inflammatory diseases and viral infection. To identify small molecule compounds that induce apoptosis, a homogeneous, luminescent Caspase-Glo 3/7 assay was used. Wild type CHO-K1 cells were used to screen Tox21 libraries for identifying caspase-3/7 activity inducers.
CHO-K1 cells were dispensed at 1,500 per well in 5uL of culture medium into white solid bottom 1536-well plates (Corning Life Sciences, Corning, NY) using a Multidrop Combi (Thermo Scientific, Waltham, MA) dispenser. The assay plates were incubated at 37 C and 5% CO2 for 5hr, and then 23nL of compounds dissolved in DMSO and positive control were transferred using a Pintool station (Wako, San Diego, CA). The assay plates were incubated at 37C and 5% CO2 for 17hr. For caspase-3/7 activity read, 4uL of Caspase-Glo 3/7 reagent (Promega Corporation, Madison, WI) was added to each well of the assay plates using Flying Reagent Dispenser (FRD, Aurora Discovery, San Diego, CA) and incubated the assay plates at room temperature for 30min. The luminescence signal was quantified using a ViewLux plate reader (Perkin Elmer, Shelton, CT).
% is scaled to controls: 0 for no effect and ±100 for the full control effect.

SMILES | caspase-3/7 activation
CC(C)[N+](C)(C)CC(O)COc1cccc2ccccc12 (stereo not given) | 0.0827% [at 42.5 µM]
OCCCCCCO | 0.113%
CCCCCCCCCCCCCCCCCC(=O)OCCCCCCCCCCCCCC(C)C | 0.54%
Fc1ccccc1-c1ccccc1 | 0.882%
O=C(O)c1ccccc1S | 0.444% [at 42.5 µM]
Nc1nc2c(ncn2CCC(CO)CO)c(=O)[nH]1 | 1.3% [at 42.5 µM]
CCCCCOC(=O)Nc1nc(=O)n([C@@H]2O[C@H](C)[C@@H](O)[C@H]2O)cc1F | 0.556% [at 42.5 µM]
CCN1CCN(c2cc3c(cc2F)c(=O)c(C(=O)O)cn3C2CC2)CC1 | 0.194% [at 42.5 µM]
Cc1ccc(N)cc1[N+](=O)[O-] | -1.04%
CCCC(=O)O[C@]1(C(=O)CCl)[C@@H](C)C[C@H]2[C@@H]3CCC4=CC(=O)C=C[C@]4(C)[C@@]3(F)C(=O)C[C@@]21C | 1.17% [at 42.5 µM]
O=C(CCOCCOCCOCCOCCC(=O)Nc1c(I)cc(I)c(C(=O)O)c1I)Nc1c(I)cc(I)c(C(=O)O)c1I | -0.0506% [at 42.5 µM]
NC(=O)c1ncn([C@@H]2O[C@H](CO)[C@@H](O)[C@H]2O)c1O | -1.48% [at 42.5 µM]
Oc1ccc2c(c1)OC[C@@H](N1CCC(O)(c3ccc(F)cc3)CC1)[C@H]2O | -4.2% [at 42.5 µM]
Cc1ncc(CSSCc2cnc(C)c(O)c2CO)c(CO)c1O | 0.316% [at 42.5 µM]
Nc1ncnc2c1ncn2Cc1c(F)cccc1Cl | -0.605% [at 42.5 µM]
CC(=O)CCc1ccc(O)cc1 | -0.121%
CCCc1ccc(N)cc1 | 2.6%
O=C(O)c1ccccc1-c1ccc(C(F)(F)F)cc1 | 0.453% [at 42.5 µM]
CCCOc1ccccc1-c1nc2n[nH]nc2c(=O)[nH]1 | 0.878% [at 42.5 µM]
CC(C)(O)C(=O)c1ccc(OCCO)cc1 | -0.547%

SMILES | caspase-3/7 activation
CC(C)(C)CC(C)(C)N | 0.413%
CC(C)CCCC(C)CCCC(C)CCCCC(C)CCCC(C)CCCC(C)C (stereo not given) | 1.68% [at 42.5 µM]
CCCCOCC(C)OCC(C)O (stereo not given) | -1.19%
Cc1cc(C)cc(OCC2CNC(=O)O2)c1 (stereo not given) | -1.3% [at 42.5 µM]
C=CC(=O)N1CCOCC1 | -0.457%
CCCCCCCCCCCl | 0.682%
OC/C=C/c1ccccc1 | -0.786%
CCCCNc1ccccc1 | 0%
NS(=O)(=O)c1cc2c(cc1Cl)NC(CSCc1ccccc1)=NS2(=O)=O | 3.2% [at 42.5 µM]
NC(=O)Nc1nc2ccccc2[nH]1 | 2.93%
CCC(=O)Nc1cccc(N)c1 | -1.07%
O=[N+]([O-])c1ccc(Oc2ccc([N+](=O)[O-])cc2)cc1 | -0.2%
N[C@@H](CS)C(=O)O | 3.36%
C=C(C)C(=O)NCCCN(C)C | 0.0095%
O=c1[nH]c2ccccc2c(=O)n1CCCl | 0.27% [at 42.5 µM]
NCCNC(=O)c1ccc(Cl)cn1 | 0.524% [at 42.5 µM]
OCCN1C[C@H](O)[C@@H](O)[C@H](O)[C@H]1CO | -0.303% [at 42.5 µM]
NC(N)=NS(=O)(=O)c1ccc(N)cc1 | 0.735% [at 42.5 µM]
Cc1c(F)cc2c(=O)c(C(=O)O)cn3c2c1CCC3C (stereo not given) | 0.0152% [at 42.5 µM]
CCCC=O | 0.536%
